# This is a sample that favours compounds with a hit; in the whole collection about 10% have one here.
# RORgamma inh – qHTS for inhibitors of ROR gamma transcriptional activity; Nuclear receptor ROR-gamma (Mus musculus), P51450; Drosophila S2 Gal4-RORgamma UAS-luciferase reporter, 20 h; Potency, µM (highest dose often 53.6 µM), without a hit: at the top dose activity change, negative = inhibition, most hits filed as inhibitors; hit rate 5.4% among 310,000; further: on the % scale 0 is the no-effect control and ±100 the full control effect; nearly all actives have a fitted effect of over 60% in size
# Target sequence (P51450 whole entry, looked up, the tested form may be a part): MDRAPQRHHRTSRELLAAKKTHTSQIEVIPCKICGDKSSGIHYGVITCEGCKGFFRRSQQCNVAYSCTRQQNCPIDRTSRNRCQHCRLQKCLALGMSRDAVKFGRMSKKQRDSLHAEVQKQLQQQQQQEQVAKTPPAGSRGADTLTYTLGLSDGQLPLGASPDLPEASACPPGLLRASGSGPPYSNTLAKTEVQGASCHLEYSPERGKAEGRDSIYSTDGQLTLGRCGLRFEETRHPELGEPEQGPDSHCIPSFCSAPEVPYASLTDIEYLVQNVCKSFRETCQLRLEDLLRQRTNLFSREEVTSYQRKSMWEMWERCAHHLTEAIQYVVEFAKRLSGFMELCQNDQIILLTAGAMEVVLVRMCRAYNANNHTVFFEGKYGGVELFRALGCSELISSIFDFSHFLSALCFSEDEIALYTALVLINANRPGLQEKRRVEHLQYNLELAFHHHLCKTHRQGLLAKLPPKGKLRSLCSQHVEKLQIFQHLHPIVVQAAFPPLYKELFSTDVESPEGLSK
#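 In this cell-based reporter format, copper sulfate (700 uM final) drives Gal4–ROR gamma fusion expression from a metallothionein promoter in Drosophila Schneider cells; compounds preincubated 1 hr, reporter read after 20 hr at ambient temperature.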
# MCF10A rereplic – A quantitative high throughput screen for small molecules that induce DNA re-replication in MCF 10a normal breast cells. Potency, µM (highest dose often 46.1 µM), inactives show top-dose activity, positive = re-replication, usual class: activators. AID 624296, 2012. MCF 10A DNA re-replication, Hoechst nuclear intensity, 48 h. hit rate 2.9% among 350,000; further: % of control where 0% means no effect; nearly all actives have a fitted effect of over 50% in size
# KB-V1 cytotox – qHTS assay for MDR1-selective chemotherapeutics: Primary screen using the drug-selected MDR subline cells KB-V1 | KB-V1 MDR cells viability, CellTiter-Glo, 72 h | Potency, µM (doses to about 46.1 µM), actives largely listed as cytotoxic | hit rate 3.4% among 400,000; further: on the % scale 0 is the no-effect control and ±100 the full control effect; nearly all actives have a fitted effect of over 60% in size
#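 Cells of the MDR subline KB-V1 are plated, dosed with compound at multiple concentrations, and incubated 72 h at 37 degrees C; CellTiter-Glo is then added and luminescence read after 10 min.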
# SW480 rereplic – A quantitative high throughput screen for small molecules that induce DNA re-replication in SW480 colon adenocarcinoma cells; SW480 DNA re-replication, Hoechst DNA content imaging, 48 h; Potency, µM (doses to about 46.1 µM), for inactives: at the highest dose re-replication activation, most hits filed as activators; hit rate 1.8% among 340,000; AID 624297, 2012; further: % of control where 0% means no effect; nearly all actives have a fitted effect of over 55% in size
#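 Image-based read-out: total Hoechst fluorescence of nuclei (405 nm excitation, 500-530 nm emission), with hits raising the fraction of high-intensity nuclei. SW480 colon cells incubated 48 hr with compounds at 37 C.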
# VP16 counter – VP16 counterscreen qHTS for inhibitors of ROR gamma transcriptional activity; Drosophila S2 Gal4-VP16 UAS-luciferase, luminescence, 20 h; Potency, µM (top dose mostly 53.6 µM), without a hit: at the highest dose activity, negative = inhibition, hits mostly inhibitors; hit rate 3.5% among 310,000;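 further: Gal4-VP16 expression switched on by copper sulfate through the metallothionein promoter; on the % scale 0 is the no-effect control and ±100 the full control effect; nearly all actives have a fitted effect of over 50% in size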
# KB-3-1 cytotox – qHTS assay for MDR1-selective chemotherapeutics: Primary screen using the parental adenocarcinoma cell KB-3-1; KB-3-1 viability, CellTiter-Glo ATP luminescence, 72 h; AID 1347075, 2019; hit rate 1.4% among 400,000; Potency, µM (top dose mostly 46.1 µM), hits mostly cytotoxic; further: on the % scale 0 is the no-effect control and ±100 the full control effect; nearly all actives have a fitted effect of over 60% in size
#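 Cells are dispensed, compounds pinned in, plates held at 37 °C for 72 h, then CellTiter-Glo is added and luminescence read after 10 minutes. Cell line: parental KB-3-1 in phenol-red-free DMEM, 10% FBS.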
# The depositor's hits bear a star; i = inactive; u = inconclusive; x = no result given; [ ] = dose if it differs, or a comment. The call rests on the fitted dose curve; in most records, active means well fitted curve in the direction sought with a large enough effect; inconclusive means small, poorly fitted or top-dose-only effect, or another doubt; inactive means no such curve, though single readings can be large; an effect the other way counts as inactive or inconclusive. Potency means the concentration at half of the fitted maximal effect.
SMILES,RORgamma inh,MCF10A rereplic,KB-V1 cytotox,SW480 rereplic,VP16 counter,KB-3-1 cytotox
Nc1nc(Cl)cc(N2CCC(c3cc(-c4ccc(Cl)cc4Cl)n[nH]3)CC2)n1,-41%,u,23µM*,u,u,u
Cc1ccc2nc3c(cc2c1)c(NC(=O)C1CCCO1)nn3CC(C)C (centres undefined),-12%,-179%[0.0737 µM],u,u,8%,i
O=C(C(Br)=Cc1ccccc1)c1ccccc1,x,16µM*,x,2.9µM*,x,x
Cc1cccc(N2CCN(c3ncnc4onc(-c5ccc(F)cc5)c34)CC2C)c1 (centres undefined),x,x,i,x,x,i
O=C(CCC(=O)N1CC2CCCN2c2ccccc21)NCc1ccccc1F (centres undefined),x,x,i,x,x,i
FC(F)(F)c1ccccc1/C=N/n1c(COc2ccccc2)n[nH]c1=S,5.6µM*,25%,i,-10%,10µM*,i
CCOC(=O)COc1cc(-n2c(=S)[nH]c3cc(OC)c(OC)cc3c2=O)c(Cl)cc1Cl,u,23µM*,i,-5%,u,i
Cn1cnc([N+](=O)[O-])c1Sc1ccc(Br)cc1,u,6.5µM*,i,u,u,i
CCc1cc2c(=O)c(-c3cnn(-c4ccccc4)c3)c(C)oc2c(CN2CCCCC2)c1O,13%,u,i,2%,-12%,i
COc1cccc(NC(=O)Cn2cc(S(=O)(=O)N3CCCC3)c(S(=O)(=O)N3CCCC3)c2)c1,x,x,i,x,x,i
CCCCC1CCC(C(=O)OC(C)C(=O)Nc2ccc(NC(C)=O)cc2)CC1 (centres undefined),1%,1%,i,9%,-1%,i
CCCC(C)c1nnc(NC(=O)C2CCCO2)s1 (centres undefined),-2%,5.2µM*,i,21µM*,-8%,i
Cc1nnc(NC(=O)c2ccc(S(=O)(=O)N3CCc4ccccc4C3)cc2)o1,1.3µM*,-6%,i,2%,5µM*,i
CC(=O)N1CC=CC1(CC(C)C)C(=O)NCc1ccccn1 (centres undefined),-25%,x,x,x,21%,x
c1ccc(CN2CCN(c3nc(-c4ccccc4)nc4ccccc34)CC2)cc1,15%,u,i,u,-2%,i
Cc1cc(C(=O)N/N=C/c2ccc(-c3cccc(Cl)c3Cl)o2)n[nH]1,u,u,i,9%,u,i
CCCCc1ccc(/C=C2\C(=O)c3ccccc3C(O)=C2C(=O)OCC)cc1,10µM*,x,x,x,7%[0.365 µM],x
C/C(=N\NC(=O)c1ccc(C)cc1C)c1ccc2c(c1)OCO2,-40%,9%,i,-5%,13%,i
COc1cccc2sc(Nc3nc(-c4ccncc4)cs3)nc12,13µM*,21µM*,8.2µM*,u,-14%,5.8µM*
Nc1ccc(-c2nc(-c3ccccc3)nc3ccccc23)cc1,13%,16µM*,i,23µM*,-3%,i
CCN(CC)C(=O)COc1ccc(/C(C)=N/Nc2ncc(Cl)cc2Cl)cc1,6.3µM*,-16%,i,4%,u,i
O=C(NC(=S)Nc1cccc(NC(=S)NC(=O)c2ccco2)n1)c1ccco1,0.089µM*,-39%,i,u,0.79µM*,i
Cc1ccc(CNC(=O)[C@H]2C[C@@H]2[C@H](NP(=O)(c2ccccc2)c2ccccc2)c2ccccc2)c(F)c1F,17%,x,x,x,-13%,x
Cc1cccc(C)c1NC(=O)C(Cl)=C(Cl)Cl,1%,24%,u,u,-5%[10 µM],18µM*
Cc1cc(C)cc(C(=O)NC(=S)Nc2cccnc2)c1,10µM*,0%,u,-7%,u,i
SMILES,RORgamma inh,MCF10A rereplic,KB-V1 cytotox,SW480 rereplic,VP16 counter,KB-3-1 cytotox
CCc1nc2ccc(C(=O)N(C)CCN(C)C)cn2c1N(C)CCC(C)C,x,x,i,x,x,i
COc1ccc(NCc2nnc(SCC(=O)N3CCCc4ccccc43)o2)cc1,2%,-1%,i,-18%,15%,i
Cn1cccc1C(=O)Nc1nc(-c2ccccn2)cs1,1.6µM*,17%,u,u,4µM*,10µM*
Cc1ccccc1C(=O)N/N=C/c1ccc([N+](=O)[O-])s1,1.8µM*,-12%,u,u,2µM*,i
CC1CCCCN1S(=O)(=O)c1ccc(C(=O)Nc2ccccc2-c2nc3ccccc3[nH]2)cc1 (centres undefined),-10%,0%,23µM*,-3%,4%,u
CC(=O)N1c2ccc(S(=O)(=O)N3CCC(C(=O)NCc4ccc(Cl)cc4)CC3)cc2CC1C (centres undefined),u,23µM*,i,u,-21%,u
Cc1cccc(C(=O)N/N=C/c2cc(Br)c(Br)o2)c1,11µM*,u,u,-695%,u,i
Cc1ccc2c(=O)cc(C(=O)Nc3sc4c(c3C(=O)NCC3CCCO3)CCCC4)oc2c1C (centres undefined),x,x,i,x,x,i
NS(=O)(=O)c1cccc(NC(=S)NCc2ccccc2)c1,-12%,-11%,i,-12%,7%,i
COc1cccc(Cn2c(=O)c(C)nc3cnc(N(C)C)nc32)c1,-19%,x,x,x,-2%,x
C=C1C=C(C(F)F)n2ncc(C(=O)NCc3ccc(OC)c(OC)c3)c2N1,x,x,i,x,x,i
CC(=O)Nc1ccc(CNc2nc3cc(-c4ccsc4)sc3c(=O)n2C)cc1,x,x,23µM*,x,x,u
O=C(CNC(=O)c1ccccc1)OCC(=O)c1cccc2ccccc12,x,x,i,x,x,u
CN1CC(=O)NC1=NC(=O)c1cc(F)c(F)cc1Cl,10µM*,0%,i,4%,u,i
CN(Cc1ccccc1)c1nc2c(c(=O)[nH]c(=O)n2C)n1CCCSc1ncccn1,1%,18%,2.6µM*,1%,-2%,u
COc1ccc(Cc2c3cc(OC)c(OC)cc3cc[n+]2C)cc1OC,-9%,1%,i,-5%,-7%,i
N=c1oc2cc(O)ccc2cc1C(=O)Nc1ccccn1,35%,x,x,x,0%,x
Cn1cc(CN2CCCC(C(=O)Nc3cccc(-c4cc5ccccc5[nH]4)c3)C2)cn1 (centres undefined),-19%,u,i,u,-16%,u
O=C(Nc1ccc2oc(-c3cccnc3)nc2c1)c1ccc(-c2ccccc2OC(F)(F)F)o1,x,x,i,x,x,i
Cc1ccc(NC(=O)NC2CCCCC2)c(C)c1,14%,-1%,i,0%,10%,i
O=[N+]([O-])c1ccc(-c2cnc(SCc3ccccc3Cl)[nH]2)cc1,u,u,u,5%,-3%,u
CCOC(=O)c1c(C)oc2c(CN3CCN(C)CC3)c(Br)c(OC)c(O)c12,u,2%,i,-2%,18µM*,i
CCCCCCCCN1C(=O)[C@H](CC(=O)N2CCCC2)C[C@@]2(C(=O)OC)CCCCC=C12,x,x,u,x,x,i

# Source: PubChem (National Center for Advancing Translational Sciences (NCATS))
